# High-throughput results as filed in PubChem.
# Shown are actives, neighbours in structure and some others; about 21% of the full set was active somewhere.
# Pf growth 96h – Primary qHTS for delayed death inhibitors of the malarial parasite plastid, 96 hour incubation; P. falciparum luciferase reporter growth, 96 h; Potency, µM (titrated, usually from 28.7 µM), actives largely listed as inhibitors; 6.9% of 320,000 active
#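 P. falciparum expressing integrated firefly luciferase grown in erythrocytes (2% hematocrit, 0.05% parasitemia final) with compounds for 96 hours at 37 C, 5% CO2. Growth inhibition read as loss of luminescence after adding luciferase detection reagent.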
# Shiga inhibitor – A qHTS for Small Molecule Inhibitors of Shiga Toxin; Vero cells, Shiga toxin protein synthesis inhibition reporter; inhibition, % at 38.7 µM; 9.2% of 290,000 active; AID 2315, 2010; in the data active means inhibition mostly above about 28%, no sharp cut-off; inactive means mostly below about 43%
# Cycloheximide cs – Cycloheximide Counterscreen for Small Molecule Inhibitors of Shiga Toxin; cell reporter, cycloheximide protein synthesis inhibition counterscreen; max response, %; 12% of 300,000 active; AID 2314, 2010; in the data active means max response mostly above about 13%, no sharp cut-off; inactive means mostly below about 14%; further: read at 38.3 µM for the half of the compounds with a filed dose
# Pf growth 48h – Primary qHTS for delayed death inhibitors of the malarial parasite plastid, 48 hour incubation | P. falciparum luciferase growth in erythrocytes, 48 h | Potency, µM (series often up to 28.7 µM), hits mostly inhibitors | 5.9% of 310,000 active
#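 In quantitative HTS format, infected erythrocytes bearing luciferase-reporter parasites were treated for a single generation at 37 C. Luminescence after adding detection reagent served as the growth measure.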
# Numbers stand for hits; n = inactive; u = inconclusive; x = no result given; [ ] = dose if it differs, or a comment. Unless noted, the call rests on the fitted dose curve; in most records, active means well fitted inhibition curve with a large enough effect; inconclusive means small, poorly fitted or top-dose-only effect, or another doubt; inactive means no such curve, though single readings can be large or run the other way.
SMILES,Pf growth 96h,Shiga inhibitor,Cycloheximide cs,Pf growth 48h
CC(C)(C)NS(=O)(=O)c1ccc(NC(=S)NC(=O)C2CCC2)cc1,u,n,n,n
COC(=O)C1=C(c2ccc(-c3ccccc3)c(F)c2)C[C@@H]2CC[C@H]1N2C(=O)NCCO,n,x,x,u
Cc1nc2cc(Nc3nnc(-c4ccccc4)c4ccccc34)ccc2n1C,n,n,45,n
CC(C)C(=O)NNC(=O)CSc1nc(C2CCCCC2)nc2ccccc12,1.5µM,n,n,n
COc1cc2[nH]c(=S)nc(NCc3ccccn3)c2cc1OC,u,n,n,u
CCCCn1c(=O)c(CCC(=O)OCC(=O)NC(=O)NCCOC)nc2ccccc21,n,n,n,n
Cc1ccc(NC(=O)C(=O)NCCN2CCN(Cc3ccc([N+](=O)[O-])cc3)CC2)cc1,0.47µM,n,n,n
CC1(C)CC(NC(=O)C2CCN(S(=O)(=O)c3ccc(F)cc3)CC2)CC(C)(C)N1,n,n,n,n
NNC(=O)c1ccc(Cn2cc(Cl)cn2)o1,n,n,18.4,n
COc1ccc(-c2sc(C(=O)c3ccc(Cl)cc3Cl)cc2CC(=O)O)cc1,n,n,n,n
Cc1cc(NCCCn2ccnc2)n2nc(C)c(-c3ccccc3)c2n1,12µM,n,44,x
CN(C)CCCNCC(=O)Nc1ccc(Cl)cc1C(=O)c1ccccc1,n,n,n,3.7µM
Cc1cc(C(=O)NCC23CC4CC(CC(C4)C2)C3)c(C)o1,n,n,n,n
c1ccc(CSc2ncn[nH]2)nc1,5.2µM,n,n,n
Cc1c(C)c2ccc(OC(C)C(=O)NC3CC(C)(C)NC(C)(C)C3)cc2oc1=O (stereo not given),n,n,n,u
Cc1cccc(-n2cc(C(=O)O)c(=O)cc2C)c1,n,n,n,n
COC(=O)C1=C(c2c(C)noc2C)C[C@@H]2CC[C@H]1N2C(=O)N1CCOCC1,n,x,x,n
COC(=O)C1=C(c2ccc(-c3ccccc3)c(F)c2)C[C@@H]2CC[C@H]1N2C(=O)NCc1cc(C)oc1C(F)(F)F,u,x,x,2.3µM
O=C(O)[C@H](Cc1c[nH]c2ccccc12)Nc1ncccc1[N+](=O)[O-],n,n,n,n
C[n+]1ccc(C(=O)Nc2ccccc2Cl)cc1,13.1µM,n,n,n
C/C(=N\Nc1ccc(S(N)(=O)=O)cc1[N+](=O)[O-])c1ccccc1O,n,n,n,n
CC(C)Cn1c(-c2ccccc2F)n[nH]c1=S,x,n,n,n
Oc1cccc(NC(=S)N=Nc2c(O)[nH]c3ccccc23)c1,n,62.1,42.1,n
COC(=O)C1=C(c2ccc(OC(F)(F)F)cc2)C[C@@H]2CC[C@H]1N2C(=O)NC1CC1,5.86µM,x,x,u
CCN=C1SC(CC(=O)Nc2ccc(C(F)(F)F)cc2)C(=O)N1CC (stereo not given),n,n,n,2.62µM
SMILES,Pf growth 96h,Shiga inhibitor,Cycloheximide cs,Pf growth 48h
CCCNC(=O)N1[C@H]2CC[C@@H]1C(C(=O)OC)=C(c1ccc(-c3ccccc3)c(F)c1)C2,u,x,x,9.28µM
CCOCC(=O)N1CCN(c2ccc(F)cc2)CC1,n,n,n,n
O=C(NCC1CCCO1)/C(=C/c1cn(-c2ccccc2)nc1-c1cccnc1)NC(=O)c1ccccc1 (stereo not given),n,n,n,u
O=C(Nc1ccc(N2CCN(C(=O)c3ccco3)CC2)cc1)c1ccccc1F,u,n,22.1,u
CC[C@H](C)[C@H](NC(=O)[C@@H]1CCCN1C(=O)[C@H](Cc1cnc[nH]1)NC(=O)[C@@H](NC(=O)[C@H](Cc1ccc(O)cc1)NC(=O)[C@@H](NC(=O)[C@H](CCCN=C(N)N)NC(=O)CNC)C(C)C)[C@@H](C)CC)C(=O)O,x,n,n,x
Cc1cc2nc(/N=C(\N)NC(=O)N3c4ccccc4Sc4ccccc43)nc(C)c2cc1C,u,n,n,8.28µM
COC(=O)C1=C(c2ccc(F)cc2F)C[C@@H]2CC[C@H]1N2C(=O)NCCOc1ccccc1,4.15µM,x,x,u
COc1ccc2cc(C3CC(c4ccco4)=NN3C(=O)CCC(=O)O)c(Cl)nc2c1 (stereo not given),u,n,n,n
Cc1ccn(CC(=O)N2CCCC(N3CCN(Cc4ccc5c(c4)OCO5)CC3)C2)n1 (stereo not given),u,n,n,n
Cc1onc(-c2ccccc2Cl)c1C(=O)NNC(=O)c1ccccc1F,n,n,n,n
O=C(Nc1cccc(F)c1)c1ccc(Br)o1,n,77.4,59.5,n
O=C(Cc1cccs1)N1CCC(c2nc3c(nnn3Cc3ccccc3)c(=O)[nH]2)CC1,u,n,n,u
COc1ccccc1N(CC(=O)NCc1ccco1)C(=O)CCC(=O)Nc1ccccn1,n,n,n,u
COc1cccc(Nc2nc(-c3ccc4c(c3)OCCO4)cs2)c1,n,103,53,n
CCCCCCCCCCCCCCCC[N+](C)(C)CC,2.6µM,x,x,3.3µM
CC(NC(=O)COC(=O)c1cn(-c2ccccc2)nc1-c1cccs1)c1ccccc1 (stereo not given),3.29µM,n,n,x
Cc1ccc(-n2c(-c3ccncc3)n[nH]c2=S)cc1,n,168.3,31.3,n
COc1cc(/C=N/NC(=O)CSc2ccccn2)ccc1OC(C)C,n,68,39,n
Cc1ccc(S(=O)(=O)N2CCOCC2)cc1NC(=O)CNc1ccccc1N1CCCC1=O,u,x,x,9.28µM
CC(C)c1ccc(N(CC(=O)NCc2ccco2)C(=O)CCC(=O)Nc2ccccn2)cc1,0.74µM,51,11,n
O=C(O)CN1C(=O)/C(=C/C=C/c2ccccc2)SC1=S,n,n,n,n
Cc1cc(NCCCn2ccnc2)n2ncc(-c3ccccc3)c2n1,n,n,n,n
COc1ccc(/C=N/NC(=O)c2ccc(O)cc2O)cc1CSc1ccccn1,u,64,40,n
COc1ccc(OCCOC(=O)c2[nH]c(C)c(C(C)=O)c2C)cc1,n,n,27,n
Fc1ccc(C(c2nnnn2Cc2ccccc2)N2CCSCC2)cc1 (stereo not given),x,n,n,u
SMILES,Pf growth 96h,Shiga inhibitor,Cycloheximide cs,Pf growth 48h
CCOCC(=O)Nc1cc(C(=O)Nc2ccccc2)ccc1Cl,n,n,n,n
Cc1ccc(NC(=O)CCc2nc3ccccc3[nH]2)cc1C,n,n,n,n
CCN1CCN(CCNC(=O)Nc2ccc([N+](=O)[O-])cc2)CC1,n,n,n,n
O=c1c2oc3ccccc3c2[nH]c(=S)n1-c1ccc(F)cc1,8.3µM,n,n,n
CC(Sc1nc2ccccc2c(=O)[nH]1)C(=O)O (stereo not given),n,n,n,x
COC(=O)C1=C(c2cccc(OCc3ccccc3)c2)C[C@@H]2CC[C@H]1N2C(=O)NCc1ccc(C(F)(F)F)cc1,5.2µM,x,x,13µM
COc1ccc(OC)c(S(=O)(=O)N2Cc3ccccc3CC2C(=O)Nc2nccs2)c1 (stereo not given),n,106.5,63.8,n
COc1ccc(CN(C)Cc2c(O)ccc3ccccc23)cc1,n,n,n,u
Cc1cc(C)c(C#N)c(Oc2ccc(O)cc2)n1,5.22µM,n,n,n
Cc1cccc(C(=O)OC(C)CN2C(C)CCCC2C)c1 (stereo not given),n,n,n,n[0.00184 µM]
Cc1ccc(-n2c(=S)[nH]c3c(oc4ccccc43)c2=O)cc1C,n,27,13,n
O=C(/C=C/c1ccc2c(c1)OCO2)N1CCOCC1,n,66.8,26.3,n
COc1ccc2sc(-c3ccc(SC)cc3)c(C#CC(C)(C)O)c2c1,u,x,x,n
